CHO-K1 Ca PAM – nonselective calcium activators in parental CHO-K1 cells, primary screen, counter-screen for M1 PAM project, cell-based, Fluo-8 calcium fluorescence, full deck, 1536-well. ATP EC20; 0% at ATP EC20, 100% at ATP max. activation, % at 3 µM. hit rate 0.02% among 360,000. AID 602247, 2012;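 active = activation above the run cutoff, the mean activation of all test compounds plus 3 SD, cut at about 40% in these data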;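 note: peak over basal fluorescence ratio in a 140 s read after ATP addition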
M1 antag – human M1 muscarinic receptor antagonists, primary screen, CHO-K1 cells, Fluo-8 calcium fluorescence, 1536-well; CHO-K1 hM1, ACh EC80 antagonist; hit rate 1.3% among 360,000; Muscarinic acetylcholine receptor M1 (Homo sapiens), P11229; inhibition, % at 3 µM;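 active = percent inhibition above its own plate's cutoff, namely the mean of that plate's compound wells plus 3 SD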;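 note: peak over basal fluorescence ratio during 140 s after agonist addition; 0% = ACh EC80 plus DMSO and 100% = DMSO alone without agonist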
Target sequence (P11229 whole entry, looked up): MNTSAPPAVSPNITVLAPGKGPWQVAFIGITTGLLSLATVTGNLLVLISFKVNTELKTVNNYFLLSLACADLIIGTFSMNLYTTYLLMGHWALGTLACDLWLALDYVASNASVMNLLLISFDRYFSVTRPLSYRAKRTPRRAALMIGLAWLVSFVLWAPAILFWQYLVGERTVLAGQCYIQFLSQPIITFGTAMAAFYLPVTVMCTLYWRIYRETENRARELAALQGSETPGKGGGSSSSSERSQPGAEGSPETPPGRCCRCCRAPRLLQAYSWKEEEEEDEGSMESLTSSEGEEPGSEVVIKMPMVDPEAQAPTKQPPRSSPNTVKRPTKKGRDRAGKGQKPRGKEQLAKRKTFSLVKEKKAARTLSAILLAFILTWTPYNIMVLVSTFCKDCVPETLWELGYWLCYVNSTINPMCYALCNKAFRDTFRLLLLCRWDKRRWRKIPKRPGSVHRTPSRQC
M1 ag – human M1 muscarinic receptor agonists, primary screen, Fluo-8 calcium fluorescence, CHO-K1 cells, HTS. Muscarinic acetylcholine receptor M1 (Homo sapiens), P11229. CHO-K1 hM1, agonist mode; 0% DMSO, 100% acetylcholine EC100. activation, % at 3 µM. hit rate 0.33% among 360,000. AID 588814, 2011;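 active = activation above the run's mean compound activation plus 3 SD, cut at about 16% in these data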;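 note: peak over basal fluorescence ratio within a 140 s kinetic read after compound addition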
CHO-K1 Ca antag – M1 antagonist counterscreen hit in parental CHO-K1 cells; ATP-induced calcium, Fluo-8 fluorescence; inhibition, % at 3 µM; hit rate 0.6% among 360,000; AID 602250;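 active = inhibition above a per-plate cutoff, the plate's mean sample inhibition plus 3 SD, cut at about 24% in these data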;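 note: 0% = DMSO plus EC80 ATP and 100% = DMSO alone without ATP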
M1 PAM – human M1 muscarinic receptor positive allosteric modulators, primary screen, CHO-K1 cells, Fluo-8 calcium fluorescence, 1536-well; hit rate 0.088% among 360,000; CHO-K1 hM1, ACh EC20; 0% = ACh EC20, 100% = maximal ACh; Muscarinic acetylcholine receptor M1 (Homo sapiens), P11229; activation, % at 3 µM; in the data active = activation above about 19%, passing the limit was not always enough
CHO-K1 Ca ag – counter-screen for M1 agonists: effect in parental CHO-K1 cells; hit rate 0.48% among 360,000; AID 602248, 2012; Fluo-8 calcium fluorescence; scaled to maximal ATP response, vehicle zero; activation, % at 3 µM; in the data active = activation above about 15%;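 note: untransfected CHO-K1 host cells lacking M1 receptor as counterscreen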
The depositor's hits bear a star; . = no result given. In the library only some 2.3% were active in any assay of this set; here they are far more common.

SMILES | CHO-K1 Ca PAM | M1 antag | M1 ag | CHO-K1 Ca antag | M1 PAM | CHO-K1 Ca ag
C=CCn1c(SCC(=O)Nc2nc(C)cs2)nnc1C(C)NC(=O)c1ccccc1Cl (centres undefined) | 18.5 | 47.0* | -3.2 | -3.8 | -8.6 | 1.0
Cc1nnc(OCc2nc3ccccc3n2C)c2ccccc12 | -9.2 | -15.8 | -0.5 | 25.1* | 4.3 | 0.8
c1ccc(-c2nnc(N3CCN(c4ccccn4)CC3)c3ccccc23)cc1 | -7.2 | 47.5* | -3.2 | 20.9 | -17.9 | 2.1
NC(=O)c1ccc(NC(=O)CNC(=O)c2sc3ccccc3c2Cl)cc1 | -11.4 | 4.3 | 1.5 | 8.4 | 6.4 | 0.2
CSc1ccc(C(=O)C2CCCN(Cc3cccc4nccnc34)C2)cc1 (centres undefined) | 18.6 | 67.8* | -7.6 | -19.8 | -25.0 | 2.1
OC(CCN1CCCCC1)c1ccc(-c2ccccc2)cc1 (centres undefined) | 21.8 | 1.2 | -9.4 | -18.2 | -9.1 | 5.2
CCn1c(SCC(=O)Nc2ccc3c(c2)OCO3)nc2c(c1=O)SC(C)C2 (centres undefined) | 8.9 | -0.2 | -2.7 | -0.1 | 1.5 | 0.1
Cc1ccc(/C=C/c2nc3ccccc3c(=O)n2CCc2ccccc2)cc1 | -14.7 | -9.6 | -5.1 | 25.9* | 6.2 | -0.1
C[C@H](CO)N1C[C@H](C)[C@@H](CN(C)S(=O)(=O)c2cccs2)Oc2ccc(NC(=O)CCC(F)(F)F)cc2C1=O | 9.1 | 57.1* | -11.6 | -7.0 | -34.5 | -0.1
CCN1CCN(c2nc3c(c(=O)[nH]c(=O)n3C)n2Cc2ccccc2)CC1 | -13.3 | -20.5 | -9.3 | 4.5 | 17.6 | -0.5
CCOC(=O)C1=C[C@@H](C2CCCCC2)N(S(=O)(=O)c2ccc([N+](=O)[O-])cc2)[C@H]1c1ccccc1 | 3.7 | 22.3 | -0.8 | 26.9* | -8.2 | 0.8
COc1cc(C(=O)OCCc2cc3ccccc3c(=O)o2)cc(OC)c1OC | -4.2 | 4.8 | -3.6 | -7.5 | -4.7 | 4.4
CCCCC1(COC(=O)CCC(=O)O)C(=O)N(c2ccccc2)N(c2ccccc2)C1=O | 25.7 | -24.2 | -2.9 | -12.8 | 0.9 | 0.4
O=C(NCc1ccccc1)c1noc2c1CCCCC2 | 11.7 | -8.4 | -9.8 | -28.7 | 18.7 | 0.0
COc1cccc(Nc2ccc(-n3ccnc3)nn2)c1 | 14.1 | -8.7 | 0.6 | -2.6 | 11.2 | 15.3*
Nc1nc(N)c2c(ccc3c2ccn3Cc2cccc([N+](=O)[O-])c2)n1 | 16.1 | 42.7* | -13.1 | 1.5 | -30.7 | 0.8
CCOC(=O)c1c(NC(C)=O)sc2c1CCCNC2=O | -9.8 | -6.1 | 6.7 | 26.4* | 9.1 | -0.3
Cc1ccc2nc3n(c(=O)c2c1)CCCCC3 | 8.2 | 19.3* | -8.2 | -4.7 | -19.5 | -0.3
CC(=O)Nc1ccc(CN2CCCC(C(=O)c3cccc(C(F)(F)F)c3)C2)cc1 (centres undefined) | 20.2 | 64.3* | -8.9 | -3.5 | -26.1 | 2.7
COc1ccc(/C=N/n2c(-c3n[nH]c4c3CCC4)n[nH]c2=S)cc1 | 13.0 | 0.8 | -6.4 | -3.7 | -10.1 | 3.2
Cc1ccc2c(c1)nnn2C1CCN(S(=O)(=O)c2ccc(C(=O)N3C(C)CCCC3C)cc2)CC1 (centres undefined) | -11.7 | 33.4* | 0.9 | 15.7 | -12.4 | 5.7
Cc1cccc(OCC(=O)N(Cc2ccccc2)c2c(N)n(Cc3ccccc3)c(=O)[nH]c2=O)c1 | 3.6 | -15.7 | 8.0 | -15.7 | 22.8* | 0.2
Cc1cccn2cc(CNC(=O)C3CCCCC3)nc12 | -0.4 | -0.1 | -3.6 | 13.5 | 3.2 | 19.3*
CCOC(=O)C1(CCOc2ccccc2)CCN(Cc2ccc(OC)cc2)CC1 | 11.3 | 13.1 | 2.7 | 5.4 | -8.4 | 18.0*
CN(C)c1ccc(C2/C(=C(/O)c3ccc(Br)cc3)C(=O)C(=O)N2C)cc1 (centres undefined) | 5.2 | -1.8 | -3.2 | -7.8 | 2.2 | 0.4
SMILES | CHO-K1 Ca PAM | M1 antag | M1 ag | CHO-K1 Ca antag | M1 PAM | CHO-K1 Ca ag
CC(=O)Oc1ccc(C(=O)Nc2cccc(-c3nnc(-c4ccco4)o3)c2)cc1 | 6.7 | 12.1 | 15.4 | 0.6 | -7.9 | 23.7*
CCn1ccnc1CN1CCc2c([nH]c3ccccc23)C1CC(C)C (centres undefined) | 6.6 | 8.3 | -5.5 | -11.7 | -9.7 | 2.6
CCC(c1nnnn1C(C)(C)C)N1CCN(C/C=C/c2ccccc2)CC1 (centres undefined) | 8.1 | -17.1 | -4.6 | -12.9 | -1.7 | 0.9
COc1ccc(S(=O)(=O)N2CCN(C)CC2c2ccccc2)cc1OC (centres undefined) | 26.4 | -18.3 | -0.2 | -2.6 | 10.5 | 1.4
CC1(C)CC(=O)C(C=NCCN2CCOCC2)=C(O)C1 | 18.7 | -27.1 | -1.8 | -14.7 | 3.8 | 0.1
Cn1c(-c2cccc([N+](=O)[O-])c2)cnc1NCc1cccc(F)c1 | 12.1 | -6.8 | -8.2 | -4.0 | -3.9 | 0.5
O=C1Nc2c(Cl)cc(Cl)cc2C1=O | 7.6 | -14.0 | 16.2* | -6.8 | 3.4 | 1.4
C=CCn1c(COc2ccccc2)nnc1SCc1ccc(C#N)cc1 | -2.6 | 2.6 | -5.1 | 0.1 | -7.0 | 1.2
Cc1c(C(=O)OCC(=O)NCc2ccco2)oc2ccccc12 | 18.2 | -3.9 | -7.8 | -17.7 | 3.2 | 0.6
CCc1nc2c(OCc3ccc(C(=O)N(C)C)cc3)cccn2c1N(C)C(=O)c1ccc(C)cc1 | 7.9 | -8.8 | -6.7 | -7.0 | -0.7 | 0.1
COc1ccc(OC)c(CN2C(=O)c3ccccc3C2c2nnnn2C2CCCC2)c1 (centres undefined) | 7.8 | . | . | -13.4 | . | 0.0
O=C(CSc1n[nH]c(=O)n1C1CC1)c1ccc(F)cc1 | 2.2 | -14.0 | -1.6 | 5.2 | 9.8 | 0.7
O=C(OCC(=O)N1CCCC1=O)c1cc2ccccc2o1 | 11.1 | 0.5 | -5.2 | -13.6 | 6.8 | 0.8
CC(C)C1C(=O)N(Cc2cn(CCC3OCCCO3)nn2)CCS(=O)(=O)N1Cc1ccc(-c2ccc(Cl)nc2)cc1 (centres undefined) | 7.8 | -1.8 | -3.4 | -0.3 | -2.0 | 4.9
CCCOc1ccc(Cn2cnc3ccccc32)cc1 | 4.4 | 0.6 | -3.2 | 25.1* | -0.1 | 3.5
CN(C)S(=O)(=O)c1cc(C(=O)Nc2ccccc2C(=O)NC2CC2)ccc1Cl | 10.3 | -1.1 | -4.6 | -14.1 | -0.6 | 4.3
O=c1cc2c(nn1Cc1ccc(Cl)cc1)-c1ccccc1CC2 | -2.2 | 1.8 | -2.1 | 4.8 | 2.9 | -0.3
Cc1cc(Br)ccc1OCCCCN1CCC(C)CC1 | -2.4 | 52.9* | -11.3 | 4.9 | -26.6 | 2.5
